Screens (PubChem)
RE007 growth inh – less growth of the S. pombe RE007 Vpr strain; Potency, µM (titrated, usually from 92.2 µM), for the others: at the top dose activity change, negative = less growth, most hits filed as inhibitors; S. pombe RE007 Vpr strain, BacTiter-Glo ATP luminescence, 24 h; hit rate 0.21% among 360,000; active = well fitted falling curve with a large enough effect; inconclusive = small, poorly fitted or top-dose-only effect; inactive = no such curve, though single readings can be large or run the other way; note: potency is the fitted concentration of half-maximal effect; % is set by controls: 0 for no effect and ±100 for the full control effect; nearly all actives have a fitted effect of over 50% in size
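Fission yeast RE007 carrying one integrated HIV-1 vpr copy, seeded at OD 0.01 in PMG+AL medium with 23 nL pinned compound. Grown 24 h at 30 degrees; viability read by BacTiter-Glo luminescence after 5 min.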
Shiga inhibitor – inhibitors of Shiga toxin in Vero cells | Vero cells, Shiga toxin protein synthesis inhibition reporter | inhibition, % at 38.7 µM | hit rate 9.2% among 290,000; in the data active = inhibition mostly above about 28%, no sharp cut-off; inactive = mostly below about 43%; note: 0% is about no effect
Tb PYK inh – inhibitors of Trypanosoma brucei pyruvate kinase | TbPYK enzyme, Kinase-Glo Plus ATP luminescence, 45 min | Potency, µM (doses to about 76.8 µM), inactives show at the top dose activity, negative = inhibition, most hits filed as inhibitors | hit rate 0.12% among 410,000 | Q57TT1; note: potency is the fitted concentration of half-maximal effect; % is set by controls: 0 for no effect and ±100 for the full control effect; nearly all actives have a fitted effect of over 50% in size
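Luminescent Kinase-Glo Plus end-point after 45 min room-temperature reaction of T. brucei pyruvate kinase started with 130 uM ADP (final). Buffer TEA 50 mM pH 7.2 with KCl, MgCl2, BSA, Tween-20; titration-based qHTS with fitted concentration-effect curves.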
LmPK inhibitor – inhibitors of Leishmania mexicana pyruvate kinase. Q27686. purified LmPK, Kinase-Glo ATP luminescence, 1 h. Potency, µM (titrated, usually from 57.5 µM), without a hit: at the highest dose activity change, negative = inhibition, most hits filed as inhibitors. hit rate 0.37% among 290,000. AID 1721; note: potency is the fitted concentration of half-maximal effect; % is set by controls: 0 for no effect and ±100 for the full control effect
Target sequence (Q27686 whole entry, looked up): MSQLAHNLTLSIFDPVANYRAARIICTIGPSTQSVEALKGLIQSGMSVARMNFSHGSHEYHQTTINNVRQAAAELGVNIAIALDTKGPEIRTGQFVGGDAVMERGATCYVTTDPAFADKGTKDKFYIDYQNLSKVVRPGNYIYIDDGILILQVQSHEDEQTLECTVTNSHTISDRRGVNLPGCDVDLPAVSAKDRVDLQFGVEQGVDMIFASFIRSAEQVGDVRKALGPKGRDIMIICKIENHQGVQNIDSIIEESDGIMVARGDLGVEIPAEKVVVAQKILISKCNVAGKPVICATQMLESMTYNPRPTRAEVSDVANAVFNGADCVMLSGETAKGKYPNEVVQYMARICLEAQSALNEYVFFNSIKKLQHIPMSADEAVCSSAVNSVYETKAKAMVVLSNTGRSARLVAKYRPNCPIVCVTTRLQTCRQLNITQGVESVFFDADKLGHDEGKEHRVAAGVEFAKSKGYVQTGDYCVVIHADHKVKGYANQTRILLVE
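ATP generated from ADP (0.1 mM) and PEP (0.5 mM) by 0.1 nM LmPK over 1 h at room temperature (pH 7.2 imidazole buffer) was detected by coupled luciferase luminescence. Values were normalized to uninhibited and no-enzyme wells.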
Giardia FBPA inh – blocks Giardia fructose-bisphosphate aldolase activity; Potency, µM (series often up to 59.6 µM), without a hit: at the top dose activity, negative = inhibition, hits mostly inhibitors; purified Giardia FBPA; A8B2U2; hit rate 0.71% among 290,000; AID 2451; note: potency is the fitted concentration of half-maximal effect; % is set by controls: 0 for no effect and ±100 for the full control effect; nearly all actives have a fitted effect of over 55% in size
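40 nM FBPA preincubated 10 min at RT with compound (up to 57.5 uM final), then substrate plus GAPDH/TPI/NAD/arsenate coupling and diaphorase/resazurin added. Fluorescence read after 20 min at RT, 525/598 nm.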
CHX counter – affects cycloheximide protein synthesis inhibition readout, counter-screen. cell reporter, cycloheximide protein synthesis inhibition counterscreen. hit rate 12% among 300,000. max response, %. AID 2314; in the data active = max response mostly above about 13%, no sharp cut-off; inactive = mostly below about 14%; note: read at 38.3 µM for the half of the compounds with a filed dose; 0% is about no effect
* hit, by the source's call; ? = inconclusive; . = no result shown; + = active, no number; [ ] = remark or other dose. Many of the other results were omitted from the sample, so hits are more common in it than they were. Unless noted, calls come from the whole dose curve; as a rule, active = well fitted curve in the direction sought with a large enough effect; inconclusive = small, poorly fitted or top-dose-only effect, or another doubt; inactive = no such curve, though single readings can be large; an effect the other way counts as inactive or inconclusive.

SMILES | RE007 growth inh | Shiga inhibitor | Tb PYK inh | LmPK inhibitor | Giardia FBPA inh | CHX counter
CN(C)c1nc(-c2ccccc2)ns1 | -15% | 130* | 1% | 3% | 4% | 33*
C[n+]1c2ccccc2nc2ccc(NCCO)cc21 | 3.5µM* | -1 | ? | -2% | ? | 13*
CC1=NN(c2ccccc2)C(=O)C1c1ccccc1 (centres undefined) | 1% | 8 | -8% | -2% | -12% | 1
C/C(=C\C(=O)c1ccc(Cl)cc1Cl)N(C)C | 7% | 32* | -8% | 12% | -9% | 14
CCOC(=O)C1CCCN(C(=O)c2cc(-c3ccc(C)cc3)on2)C1 (centres undefined) | 8% | 113* | -12% | -1% | 0% | 58*
COc1ccc(OCCSc2nc(C)nc3ccccc23)cc1 | 5% | 31 | 2% | 3% | -2% | 43*
COC(=O)c1ccccc1NC(=O)COc1ccccc1 | -10% | 15 | 2% | 2% | 2% | 4
O=C(NN=C1CCCCCC1)c1ccc(Br)o1 | 1% | 87* | -11% | -2% | -4% | 48*
COc1cccc(C=C2Cc3ccccc3C2=O)c1 | ? | . | 0% | . | . | .
N/C(=N\OC(=O)CCc1ccccc1)c1ccccc1Cl | -4% | 107* | 2% | -2% | 1% | 28*
Clc1cccc(Oc2ncc(CN3CCOCC3)s2)c1 | 1% | 25 | -7% | -1% | 3% | 20*
O=C(CN1CCCN(Cc2ccccc2F)S1(=O)=O)Nc1ccc(F)c(Cl)c1 | . | . | 6%[15.4 µM] | . | . | .
COc1ccccc1NCC(=O)c1ccc(Cl)cc1 | -20% | 13 | 0% | -5% | 4% | 6
O=C(N/N=C\c1ccc(COc2ccc([N+](=O)[O-])cc2)o1)c1ccc(Cl)cc1 | -23% | 21 | -4% | 6% | 5% | -1
O=C(N/N=C/c1ccc(F)cc1)c1ccc(Br)cc1 | 11% | 62 | -6% | -1% | 0% | 15
Cc1cc(C)cc(OCCn2nnc3ccccc32)c1 | -6% | 58* | 4% | 1% | 7% | 47*
CC(C)Cc1nn2c(=O)cc(COC(=O)c3ccc(NC(=O)C4CCCCC4)cc3)nc2s1 | . | . | -4% | . | . | .
Cc1[nH]c2c(Br)cccc2c1[C@H]1[C@@H](CC#N)C1(C)C | -21% | 63* | -1% | 4% | -16% | 42*
O=C(Nc1ccccc1C(=O)N/N=C/c1ccc(F)cc1)c1ccccc1Br | -10% | 17 | 1% | -13% | 0% | 17*
O=C(CNc1ccccc1)N/N=C/c1ccc2c(c1)OCCO2 | 0% | 48* | 4% | -3% | 2% | 34*
c1csc(C2=NNC(=NC3CCCCC3)SC2)c1 | -17% | 75* | -16% | 3% | 7% | 37*
Cc1ccc(-c2nnc3c4ccccc4c(C)nn23)cc1NC(=O)c1ccccc1Cl | . | . | 2% | . | . | .
O=C(NC1CCSc2ccccc21)c1ccccc1F (centres undefined) | -13% | 54* | 2% | -5% | . | 31*
O=C(c1cc2cc3ccc(Cl)cc3nc2o1)N1CCC2(CC1)OCCO2 | -16% | 18 | 1% | -2% | 0% | 7
COc1ccc(-c2cc(C)no2)cc1S(=O)(=O)NC1CCC(C)CC1 (centres undefined) | . | . | -1%[15.4 µM] | . | . | .
SMILES | RE007 growth inh | Shiga inhibitor | Tb PYK inh | LmPK inhibitor | Giardia FBPA inh | CHX counter
O=C(NCc1cccnc1)NC1CC(=O)N(c2ccc3c(c2)OCCO3)C1 (centres undefined) | 17% | -4 | -3% | 0% | 1% | -2
O=C(O)CNc1ncccc1[N+](=O)[O-] | 13% | -8 | -4% | 1% | 0% | -2
O=C(c1ccccc1)c1cc(Cl)ccc1N1C(=O)C=CC1=O | 25µM* | -2 | 4.5µM* | ? | ? | 3
CCN(CC)c1ccc(/C=C(/C#N)c2nc3ccccc3[nH]2)c(OC(C)C)c1 | 7% | 119* | -4% | -3% | -13% | 48*
O=C(CCN1C(=O)/C(=C/c2ccccc2Cl)SC1=S)NCCc1ccc(O)cc1 | 2% | -9 | -7% | 4% | -8% | 3
Cc1cc(C)c2c(N)c(C(=O)NCC3CCCCC3)sc2n1 | -15% | 130* | -16% | 3% | -4% | 35*
O=C(c1ccccc1)C1CCN(C(=O)Nc2ccccc2)CC1 | -6% | 6 | 2% | 0% | 6% | 16*
COc1ccc(N2CCN(C(=O)c3nn(-c4ccc(C)cc4)c(=O)n(C)c3=O)CC2)cc1 | . | . | -3% | . | . | .
C[C@@H]1CC[C@H]2[C@H](C)[C@H]3CC[C@H]4C5[C@@H](O)CC6=CC(=O)CC[C@]6(C)[C@H]5C[C@H]4C3C(=O)N2C1 (some centres undefined) | . | . | . | . | 0% | .
NS(=O)(=O)c1ccc(CCNC(=O)c2ccc(-c3ccccc3)cc2)cc1 | 30% | . | -2% | 3% | 0% | 5
OCCNc1nc(Nc2cccc(O)c2)nc2ccccc12 | -3% | 13 | 3% | -2% | -3% | -3
COc1ccc(OCC(O)CN2C(=O)c3ccccc3C2=O)cc1 (centres undefined) | -10% | 16 | 5% | 0% | 12% | 15
O=c1nc(NCc2ccco2)sc2ncccc12 | 8% | -3 | -5% | -10% | -9% | -2
O=C(NCCc1ccccc1)c1ccccc1NC(=O)C1CCCCC1C(=O)O (centres undefined) | . | 56* | . | 0% | 7% | 29*
CCOc1ccc(N(C(=O)c2cc3ccccc3oc2=O)C2C=CS(=O)(=O)C2)cc1 (centres undefined) | 9% | 78* | -4% | -2% | 0% | 28*
Cc1nc(-c2ccc(C)c(S(=O)(=O)N3CCC(C(=O)NCc4ccc(F)cc4)CC3)c2)no1 | . | . | 2% | . | . | .
Nc1nc2[nH]cc(CCc3ccc(C(=O)N[C@@H](CCC(=O)O)C(=O)O)cc3)c2c(=O)[nH]1 | . | . | 0% | . | . | .
Cc1cccc(S(=O)(=O)NC(=O)C2(C)CCN2C(=O)c2sccc2C)c1 (centres undefined) | 4% | . | 4% | . | . | .
Clc1ccc(Cn2nnc(-c3ccccc3)n2)cc1 | -16% | 57* | 1% | 1% | 2% | 28*
Cc1cc(C)n(CCC(=O)Nc2ccc3c(c2)OCCO3)n1 | 10% | 45* | 1% | -3% | 0% | 15*
COc1ccc2c(Sc3ccccc3)c(C(=O)NCCc3ccc(Cl)cc3)[nH]c2c1 | . | . | -7% | . | . | .
CCOC(=O)C(CC)n1nnc2sc(-c3ccccc3)cc2c1=O (centres undefined) | . | . | -2% | . | . | .
Cc1ccc(OCC(=O)N2CCCCCC2)c(C)c1 | -4% | 37 | -1% | -5% | 8% | 10*
